# Source: PubChem BioAssay (National Center for Advancing Translational Sciences (NCATS))
# Sampled rows, rich in hits. Any-hit rate of the full collection: about 5.8%.
# ALOX12 inh – inhibitors of human 12S-lipoxygenase ALOX12; P18054; purified 12hLO, xylenol orange hydroperoxide absorbance; Potency, µM (top dose mostly 108 µM), for the others: at the top dose activity change, negative = inhibition, actives largely listed as inhibitors; 580,000 compounds, 1.1% hits; further: on the % scale 0 is the no-effect control and ±100 the full control effect
# Target sequence (P18054 whole entry, looked up): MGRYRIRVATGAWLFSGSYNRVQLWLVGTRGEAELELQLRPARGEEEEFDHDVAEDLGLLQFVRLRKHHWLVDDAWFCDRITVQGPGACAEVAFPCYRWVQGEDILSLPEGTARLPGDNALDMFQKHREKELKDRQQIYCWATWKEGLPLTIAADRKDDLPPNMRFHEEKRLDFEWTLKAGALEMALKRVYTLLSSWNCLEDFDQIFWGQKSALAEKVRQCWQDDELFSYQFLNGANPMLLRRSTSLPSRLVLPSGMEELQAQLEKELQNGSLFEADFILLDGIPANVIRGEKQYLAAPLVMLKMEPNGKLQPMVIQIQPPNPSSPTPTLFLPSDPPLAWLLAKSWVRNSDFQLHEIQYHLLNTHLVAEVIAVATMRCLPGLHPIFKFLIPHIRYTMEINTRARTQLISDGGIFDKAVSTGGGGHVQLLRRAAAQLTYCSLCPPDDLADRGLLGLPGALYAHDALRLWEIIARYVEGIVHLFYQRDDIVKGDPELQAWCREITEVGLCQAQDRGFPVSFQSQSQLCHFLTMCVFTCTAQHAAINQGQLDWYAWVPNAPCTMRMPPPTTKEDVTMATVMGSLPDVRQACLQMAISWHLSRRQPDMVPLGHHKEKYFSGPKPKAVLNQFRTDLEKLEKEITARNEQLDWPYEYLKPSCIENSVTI
#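 Purified human 12hLO (150 nM final) in 25 mM Hepes, 0.01% Triton X-100, pH 7.0 was preincubated 15 min at room temperature with compound. Then 40 uM arachidonic acid was added, 30 min. Hydroperoxide was read by Fe-XO absorbance ratio 573/405 nm.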
# MCF10A rereplic – inducers of DNA re-replication in MCF 10A breast cells; AID 624296; MCF 10A DNA re-replication, Hoechst nuclear intensity, 48 h; Potency, µM (doses to about 46.1 µM), for the others: at the highest dose activity, positive = re-replication, usual class: activators; 350,000 compounds, 2.9% hits; further: % of control where 0% means no effect; nearly all actives have a fitted effect of over 50% in size
# SW480 rereplic – inducers of DNA re-replication in SW480 colon cancer cells. 340,000 compounds, 1.8% hits. SW480 DNA re-replication, Hoechst DNA content imaging, 48 h. Potency, µM (titrated, usually from 46.1 µM), without a hit: at the highest dose re-replication activation, most hits filed as activators; further: % of control where 0% means no effect; nearly all actives have a fitted effect of over 55% in size
#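 First, 250 cells per well were seeded. Next, compound or vehicle (23 nL) was pinned in, plates sat 48 hr at 37 C. Finally Hoechst was added for 40 min before fluorescence scanning.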
# KB-3-1 cytotox – KB-3-1 parental cell cytotoxicity; KB-3-1 viability, CellTiter-Glo ATP luminescence, 72 h; Potency, µM (top dose mostly 46.1 µM), actives largely listed as cytotoxic; 400,000 compounds, 1.4% hits; AID 1347075; further: on the % scale 0 is the no-effect control and ±100 the full control effect; nearly all actives have a fitted effect of over 60% in size
#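 Luminescent ATP read-out (CellTiter-Glo) measures survival of drug-naive KB-3-1 cells after 72 h compound exposure at 37 °C. Titration series was screened from lowest to highest concentration, with DMSO vehicle plates as background controls.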
# PINK1 expr mod – changes PINK1 expression | PINK1 immunofluorescence, high-content cytometry, 24 h | Potency, µM (titrated, usually from 76.6 µM), inactives show at the highest dose activation (PINK1 increase), actives largely listed as activators | 410,000 compounds, 0.2% hits | AID 624263; active means well fitted activation curve with a large enough effect; inconclusive means small, poorly fitted or top-dose-only effect; cell line not stated here; further: % of control where 0% means no effect; nearly all actives have a fitted effect of over 65% in size
#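 PINK1 protein level read as immunofluorescence by microplate cytometer in a fixed, stained stable cell line after 24 h exposure to five compound concentrations, with CCCP as control.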
# KB-V1 cytotox – kills drug-selected multidrug resistant KB-V1 cells. KB-V1 MDR cells viability, CellTiter-Glo, 72 h. Potency, µM (doses to about 46.1 µM), usual class: cytotoxic. 400,000 compounds, 3.4% hits. AID 1347076; further: on the % scale 0 is the no-effect control and ±100 the full control effect; nearly all actives have a fitted effect of over 60% in size
#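 qHTS viability screen in drug-selected KB-V1 MDR cells: 72 h compound treatment at 37 degrees C, ATP luminescence end point.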
# Starred values were filed as active, the others as inactive; i = inactive; ? = inconclusive; . = not tested or not shown; [ ] = remark or other dose. Unless noted, the call rests on the fitted dose curve; in most records, active means well fitted curve in the direction sought with a large enough effect; inconclusive means small, poorly fitted or top-dose-only effect, or another doubt; inactive means no such curve, though single readings can be large; an effect the other way counts as inactive or inconclusive. Potency means the concentration at half of the fitted maximal effect.
SMILES,ALOX12 inh,MCF10A rereplic,SW480 rereplic,KB-3-1 cytotox,PINK1 expr mod,KB-V1 cytotox
COc1cc(CN2CCC3(CCN(CC4CC4)CC3)C(CO)C2)ccc1F (stereo unspecified),49%,.,.,.,.,.
Nc1ccc(Br)cc1-c1ccccc1,6%,.,.,.,.,.
O=C(NCc1ccnc(OCC(F)(F)F)c1)c1ccc(Cl)o1,8%,.,.,.,.,.
Cc1nc2scc(-c3cccs3)c2c(=O)[nH]1,-12%,-7%,-5%,i,-6%[38.3 µM],i
COc1ccc(NC(=O)c2ccc(-c3ccc([N+](=O)[O-])cc3)o2)cc1,-20%,8%,-10%,i,9%,i
COc1cc(O)oc1C=Nc1ccc(Cl)cc1,1%,9%,-18%,i,0%,i
O=C(c1ccc2c(c1)OCO2)N1CCC2(CC1)NC(=O)N(c1ccccc1Cl)N2,2µM*,.,.,.,.,.
Cc1c2c(cc3c1[nH]c1ccccc13)C=NCC2,-15%,21µM*,?,?,-3%,?
Cc1cccc(S(=O)(=O)c2c(N)n(-c3ccccc3)c3nc4ccccc4nc23)c1,-21%,8%,-1%,i,1%,2.9µM*
CC(=O)Nc1ccccc1NS(=O)(=O)c1ccc(Cl)cc1,0%,26%,?,?,5%[38.3 µM],13µM*
O=S(Cc1ccc(Cl)cc1)c1ncc(CO)n1Cc1ccccc1 (stereo unspecified),3%,-1%,?,16µM*,-1%,i
Cc1ccc2[nH]c(=O)c(CN(CC3CCCO3)C(=S)Nc3ccccc3)cc2c1 (stereo unspecified),?,?,?,?,8%,4.1µM*
O=c1[nH]c2c(s1)C(c1ccc(O)cc1)C1C3CCC(C3)C1S2 (stereo unspecified),45µM*,0%,-2%,i,9%,i
Cc1ccc2cc(C#N)c(NCCNC(=O)C3CCC3)nc2c1C,-19%,?,?,?,5%,15µM*
COc1cccc(C2C3=C(N=c4s/c(=C\c5cccc(O)c5)c(=O)n42)c2ccccc2CC3)c1OC (stereo unspecified),?,9%,?,?,14%,16µM*
CCN1C/C(=C/c2ccc(N3CCOCC3)cc2)C(=O)/C(=C/c2ccc(N3CCOCC3)cc2)C1,-22%,23µM*,16µM*,?,4%,18µM*
CCN(Cc1ccccc1)C(c1cc2cc(C)cc(C)c2[nH]c1=O)c1nnnn1CCOC (stereo unspecified),0%,1%,5%,i,10%,i
COc1cc(/C=C/C(=O)N2CCN(C(=O)/C=C/c3cc(OC)c(OC)c(OC)c3)CC2)cc(OC)c1OC,.,1%,-1%,i,0%,i
CC(C)COc1ccc(C(=O)Nc2ccccc2[N+](=O)[O-])cc1,-14%,13µM*,?,i,3%,i
COc1ccc(S(=O)(=O)Nc2cc(OC)c(NC(=O)c3ccco3)cc2OC)cc1,-22%,1%,8%,i,5%[38.3 µM],i
Cc1c(CC(=O)NC2CC2)c(=O)oc2cc(O)c(Cl)cc12,-7%,.,.,.,.,.
COc1ccc(-c2csc(N(CC3CCCO3)C(=O)c3ccccc3)n2)cc1 (stereo unspecified),-16%,2%,-1%,i,2%,i
Cc1ccc(NC(=O)c2cc3c(s2)CCC3)cc1C,0%,.,.,.,.,.
CC1(C)CC(NC(=O)C2CCC2)CC(C)(CNC(=O)C2CCC2)C1 (stereo unspecified),-15%,.,.,.,.,.
Cc1ccccc1Cn1cnc(NC(=O)c2ccn(COc3ccc(F)cc3F)n2)n1,12%,.,.,.,.,.
SMILES,ALOX12 inh,MCF10A rereplic,SW480 rereplic,KB-3-1 cytotox,PINK1 expr mod,KB-V1 cytotox
COc1ccc(S(=O)(=O)N2CCc3ccccc32)cc1C(=O)N1CCN(c2ncccn2)CC1,40µM*,.,.,.,.,.
COc1ccc2c(C)c(CC(=O)N3CCC(O)(c4ccc(Cl)cc4)CC3)c(=O)oc2c1,-7%,.,.,.,.,.
CCOC(=O)CNC(=O)c1ccccc1,-3%,2%,7%,i,0%,i
O=C(Nc1ccc(S(=O)(=O)NCc2ccccc2)cc1)c1ccc(Br)o1,-8%,1%,-3%,i,2%,i
COc1ccc(CCNC(=O)c2ccc3c(=O)n(-c4ccccc4)c(=O)[nH]c3c2)cc1OC,1%,.,.,.,.,.
Cc1ccc(N2CCC3(CCCN3Cc3ccc4nsnc4c3)CC2)nn1,52%,.,.,.,.,.
COc1ccc(C(=O)N2CCC3(CC2)N=C(c2ccc(C)cc2)NO3)cc1F,2%,.,.,.,.,.
O=c1oc2ccccc2cc1-c1cn2cc(Cc3ccc(Br)cc3)sc2n1,0%,.,.,?,4%,i
CCCCn1c(=O)c2c(O)cc(=O)oc2c2ccccc21,?,-5%,-10%,i,-1%,4.6µM*
COc1ccc(Br)cc1/C=N/NC(=O)c1ccc(COc2ccc3c(c2)CCC3)o1,30%,12µM*,18%,i,7%,i
COc1ccc(N(C)C(=S)Nc2ccc3nc(C)c(C)nc3c2)cc1,-19%,15%,-10%,i,-2%,13µM*
CCc1ccc(CC)c(C(=O)Cn2c(Cl)nc3c2c(=O)n(C)c(=O)n3C)c1,-1%,.,.,.,.,.
Cc1c(O)nc(SC2CC(=O)N(c3cc(Cl)cc(Cl)c3)C2=O)[nH]c1=O (stereo unspecified),5.6µM*,1%,0%,i,1%,i
CN(C)c1ccc(NC(=O)Nc2cccc(Cl)c2)cc1,-10%,-2%,-1%,i,8%[38.3 µM],13µM*
CCCCN(CCCC)C(=O)CN(C)S(=O)(=O)c1ccc2c(c1)n(C)c(=O)c(=O)n2C,-6%,-8%,-5%,i,1%[38.3 µM],12µM*
O=C(O)c1cc(S(=O)(=O)N(Cc2ccccc2)c2ccc(Cl)cc2)ccc1Cl,?,21µM*,?,i,-2%,i
COc1ccccc1C(=O)N1CCCC(c2nc(-c3cc(OC)c(OC)c(OC)c3)no2)C1 (stereo unspecified),10%,16%,-1%,i,0%,4.6µM*
BrC(=C\c1ccccc1)/C=N/N1CCN(c2ccccn2)CC1,1%,21µM*,?,i,-2%,?
CC(Oc1ccccc1)C(=O)N1CCc2c(c(-c3nncn3C(C)C)nn2C)C1 (stereo unspecified),43%,.,.,.,.,.
Cn1ncc2c(N3CCN(S(N)(=O)=O)CC3)nc(-c3cccnc3)nc21,28%,.,.,.,.,.
CCC1c2ccsc2CCN1C(=O)/C=C/c1sccc1C (stereo unspecified),15%,.,.,.,.,.
O=C(C1=C[C@@H](C2CC2)C[C@@H](OCc2ccc(CO)cc2)O1)N1CCOCC1,-4%,8%,-11%,i,0%,i
